LmPK inhibitor = LmPK (Leishmania mexicana) enzyme inhibition; purified LmPK, Kinase-Glo ATP luminescence, 1 h; Potency, µM (titrated, usually from 57.5 µM), for inactives: at the top dose activity change, negative = inhibition, actives largely listed as inhibitors; hit rate 0.37% among 290,000; further: potency means the concentration at half of the fitted maximal effect; on the % scale 0 is the no-effect control and ±100 the full control effect
Target sequence (Q27686 whole entry, looked up): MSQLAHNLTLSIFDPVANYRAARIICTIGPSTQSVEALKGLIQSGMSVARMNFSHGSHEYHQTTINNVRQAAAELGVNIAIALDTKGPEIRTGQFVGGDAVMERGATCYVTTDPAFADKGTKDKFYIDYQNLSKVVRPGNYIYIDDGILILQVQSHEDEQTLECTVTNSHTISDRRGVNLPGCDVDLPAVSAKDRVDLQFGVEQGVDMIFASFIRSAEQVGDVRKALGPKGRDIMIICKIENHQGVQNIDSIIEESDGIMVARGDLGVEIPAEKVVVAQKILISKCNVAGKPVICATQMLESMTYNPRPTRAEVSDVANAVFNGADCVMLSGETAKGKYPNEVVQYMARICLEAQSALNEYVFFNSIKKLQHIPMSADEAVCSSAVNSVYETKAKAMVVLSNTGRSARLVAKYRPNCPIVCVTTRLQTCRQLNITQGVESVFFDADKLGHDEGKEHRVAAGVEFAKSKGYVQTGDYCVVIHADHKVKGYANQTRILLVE
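Pyruvate kinase activity monitored as ATP production (luciferase luminescence). Conditions: 0.1 nM enzyme, 0.5 mM PEP, 0.1 mM ADP, 1 h, RT; normalized against uninhibited and no-enzyme wells.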
Pf growth 96h = P. falciparum growth inhibition at 96 hour, primary screen for plastid delayed-death inhibitors; hit rate 6.9% among 320,000; P. falciparum luciferase reporter growth, 96 h; AID 504834; Potency, µM (series often up to 28.7 µM), inactives show top-dose activity change, negative = inhibition, actives largely listed as inhibitors; further: potency means the concentration at half of the fitted maximal effect; on the % scale 0 is the no-effect control and ±100 the full control effect
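Parasite growth measured via integrated firefly luciferase reporter in P. falciparum. Infected erythrocytes at 2% hematocrit, 0.05% parasitemia final were treated 96 hours at 37 C under 5% CO2, and luminescence was read.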
Shiga toxin inh = blocks Shiga toxin action in Vero cells; Vero cells, Shiga toxin protein synthesis inhibition reporter; inhibition, % at 38.7 µM; hit rate 9.2% among 290,000; in the data active means inhibition mostly above about 28%, no sharp cut-off; inactive means mostly below about 43%; further: 0% is about no effect
Pf growth 48h = inhibits P. falciparum growth in the first generation, 48 h. P. falciparum luciferase growth in erythrocytes, 48 h. Potency, µM (doses to about 28.7 µM), inactives show at the top dose activity change, negative = inhibition, most hits filed as inhibitors. hit rate 5.9% among 310,000. AID 504832; further: potency means the concentration at half of the fitted maximal effect; on the % scale 0 is the no-effect control and ±100 the full control effect
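Firefly luciferase activity from engineered P. falciparum reports growth; inhibitors lower the luminescent signal. Cultures contained 2% hematocrit erythrocytes at 0.1% final parasitemia.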
CHX counter = affects cycloheximide protein synthesis inhibition readout, counter-screen | AID 2314 | hit rate 12% among 300,000 | max response, % | cell reporter, cycloheximide protein synthesis inhibition counterscreen; in the data active means max response mostly above about 13%, no sharp cut-off; inactive means mostly below about 14%; further: read at 38.3 µM for the half of the compounds with a filed dose; 0% is about no effect
* hit, by the source's call. Only some compounds are listed: those with a hit (about 22% of all), similar ones and a draw of the others. Unless noted, the call rests on the fitted dose curve; in most records, active means well fitted inhibition curve with a large enough effect; inconclusive means small, poorly fitted or top-dose-only effect, or another doubt; inactive means no such curve, though single readings can be large or run the other way.

Screening O=C(O)c1ccc(-c2nc(-c3cccc(C(F)(F)F)c3)cs2)cc1 returned LmPK inhibitor 4%, Pf growth 96h 55%, Shiga toxin inh 79, Pf growth 48h 30% and CHX counter 7.
Screening CCCCNC(=O)c1ccc(CNc2c(N3CCC(C(=O)OCC)CC3)c(=O)c2=O)cc1 returned LmPK inhibitor -4%, Pf growth 96h inconclusive, Shiga toxin inh 3, Pf growth 48h 12µM* and CHX counter -2.
COC(=O)c1ccccc1-n1cccc1C(=O)NP(=O)(N1CCOCC1)N1CCOCC1 was read as LmPK inhibitor -1%, Pf growth 96h 96%, Shiga toxin inh -7, Pf growth 48h 8% and CHX counter -4.
Screening COc1cc(/C=C(/C#N)c2ccc(F)cc2)ccc1Oc1ccc([N+](=O)[O-])cn1 returned LmPK inhibitor 0%, Pf growth 96h -17%, Shiga toxin inh -8, Pf growth 48h 4.7µM* and CHX counter -2.
For O=C(NCCc1ccccc1)C(=O)NCC1OCCCN1S(=O)(=O)c1cc(F)ccc1F (configuration not stated) the results were LmPK inhibitor -3%, Pf growth 96h inconclusive, Shiga toxin inh -20, Pf growth 48h inconclusive and CHX counter 0.
`CCOc1ccc(OCC)c(NC(=O)CN(c2ccc(OC)cc2)S(=O)(=O)c2c(C)noc2C)c1` gave LmPK inhibitor 8%, Pf growth 96h inconclusive, Shiga toxin inh 7, Pf growth 48h 13µM* and CHX counter 10.
CCOC(=O)C/C(C)=N/NC(=O)C1CC1(c1ccccc1)c1ccccc1 (configuration not stated) was read as LmPK inhibitor 4%, Pf growth 96h inconclusive, Shiga toxin inh -12, Pf growth 48h -12% and CHX counter -2.
For Cc1ccccc1NS(=O)(=O)c1ccc(C(=O)NCCCN2CCOCC2)cc1 the results were Pf growth 96h -4% and Pf growth 48h -2%.
For O=C1CCc2cc(S(=O)(=O)Nc3cccc(F)c3)cc3c2N1CC3 the results were Pf growth 96h -13% and Pf growth 48h -19%.
Screening O=C(Oc1cccccc1=O)c1ccccc1 returned LmPK inhibitor 9%, Pf growth 96h 15µM*, Shiga toxin inh 6, Pf growth 48h inconclusive and CHX counter -1.
`O=C(CSc1nnc2ccc3ccccc3n12)N1CCOCC1` gave LmPK inhibitor -4%, Pf growth 96h 66%, Shiga toxin inh 32*, Pf growth 48h 81% and CHX counter 63*.
`Cc1cc(N(C)C)ccc1N=Nc1ccc2ncccc2c1` gave LmPK inhibitor -20%, Pf growth 96h inconclusive, Shiga toxin inh 95*, Pf growth 48h -21% and CHX counter 52*.
CCN1CCCC1CNCc1ccccc1OCc1ccc(F)cc1 (configuration not stated) was read as LmPK inhibitor 6%, Shiga toxin inh -16, Pf growth 48h 10µM* and CHX counter -2.
`CCCCSCCCNC(=O)CS(=O)Cc1nc(-c2cccc(C)c2)oc1C` (configuration not stated) gave LmPK inhibitor -1%, Pf growth 96h inconclusive, Shiga toxin inh 13, Pf growth 48h 24% and CHX counter -1.
Screening O=C1CC(NNC(=O)c2ccccc2)C(=O)N1 (configuration not stated) returned LmPK inhibitor 2%, Pf growth 96h -11%, Shiga toxin inh -10, Pf growth 48h inconclusive and CHX counter -2.
`CC(C)CCNC(=O)CCSCCC(=O)NCCC(C)C` gave LmPK inhibitor 4%, Pf growth 96h 16%, Shiga toxin inh 15, Pf growth 48h -14% and CHX counter 1.
For COc1ccc(/C=N/NC(=O)CC(=O)NCCc2ccccc2)cc1OC the results were LmPK inhibitor -3%, Pf growth 96h 34%, Shiga toxin inh -22, Pf growth 48h 21% and CHX counter -1.
`Cc1cc(N2CCC(C)CC2)nc2ccc(N3C(=O)CCC3=O)cc12` gave LmPK inhibitor 7%, Pf growth 96h 24%, Shiga toxin inh 14, Pf growth 48h 49% and CHX counter 18*.
For CCCCN(C)CCN1C(=O)C2C(C(=O)Nc3ccc(Cl)cc3)C3C=CC2(O3)C1C(=O)NC1CCCCC1 (configuration not stated) the results were LmPK inhibitor 1%, Pf growth 96h -3%, Shiga toxin inh -3, Pf growth 48h 10µM* and CHX counter -7.
For Fc1cccc(/C=N/NC(=S)Nc2ccccc2Cl)c1 the results were LmPK inhibitor 0%, Pf growth 96h 221%, Shiga toxin inh 31, Pf growth 48h 101% and CHX counter 36*.
`CCOc1cc2c(cc1OCC)CN(C(=O)c1cccc(S(=O)(=O)N3CCCC3)c1)CC2` gave Pf growth 96h 10µM* and Pf growth 48h inconclusive.
`COc1ccc(OC)c(-c2cc(C(=O)Nc3cc(C)n(Cc4ccc(Cl)cc4)n3)no2)c1` gave LmPK inhibitor 3%, Pf growth 96h 0%, Shiga toxin inh -3, Pf growth 48h 2.1µM* and CHX counter -3.
`COc1cccc(OCC(=O)N(C)Cc2nc(-c3cccc(C)c3)no2)c1` gave LmPK inhibitor 0%, Pf growth 96h 21%, Shiga toxin inh -13, Pf growth 48h 18% and CHX counter -3.
Screening CC1CCC/C(=C\Nc2ccc(C(=O)O)cc2)C1=O (configuration not stated) returned LmPK inhibitor 2%, Pf growth 96h inconclusive, Shiga toxin inh 55*, Pf growth 48h inactive and CHX counter 37*.
For C=Cc1ccc(CSc2cc(C)nc3nc(C)nn23)cc1 the results were LmPK inhibitor 6%, Pf growth 96h inconclusive, Shiga toxin inh -7, Pf growth 48h -17% and CHX counter 12.
For Cc1ccccc1NS(=O)(=O)c1ccc(C(=O)NCC(C)(C)N2CCOCC2)cc1 the results were Pf growth 96h -3% and Pf growth 48h inconclusive.
`Cc1cc(C)cc(Oc2nc3ccccn3c(=O)c2/C=C(\C#N)C(=O)NC2CCS(=O)(=O)C2)c1` (configuration not stated) gave LmPK inhibitor 4%, Pf growth 96h -17%, Shiga toxin inh 23, Pf growth 48h inconclusive and CHX counter -3.
CCOC(=O)C1CCCN(CCC(=O)Nc2cc(C)ccc2C)C1 (configuration not stated) was read as LmPK inhibitor 0%, Pf growth 96h 6.6µM*, Shiga toxin inh 1, Pf growth 48h -4% and CHX counter -4.
CCOc1ccc(OCc2ccc(C(=O)NN)o2)cc1 was read as LmPK inhibitor 4%, Pf growth 96h 182%, Shiga toxin inh 54*, Pf growth 48h 72% and CHX counter 30*.
CCOc1ccc(N2CC(C(=O)Nc3nnc(CC)s3)CC2=O)cc1 (configuration not stated) was read as LmPK inhibitor 1%, Pf growth 96h -19%, Shiga toxin inh 4, Pf growth 48h inconclusive and CHX counter 7.
